The values that follow come from PubChem BioAssay.

The source made the active and inactive calls.

Test [1] is described as follows: optical density shifts of acrAB sulA E. coli – strain DRC41, OD650, 48 h, E. coli filamentation inducer project, primary screen (AID 1152).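 Also: E. coli MC1000 strain DRC41 lacking acrAB efflux pump and sulA.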 Conditions: higher = more signal, called active from +8 up or from −8 down.
A short description of test [2]: probe aLefty1 binding on compound microarray – biochemical, small-molecule microarray, 635/667 nm fluorescence, primary screen (AID 1153).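 Also: score merges spot fluorescence with signal-to-noise ratio from the scanned slide images.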 The conditions noted are these: higher = more signal.
Test [3] in a line: plasmodial surface anion channel blockers, osmotic lysis – cell-based, P. falciparum Indochina, OD700, 1 h, primary screen (AID 1154). The conditions noted are these: P. falciparum Indochina infected RBC osmotic lysis, higher = more signal, called active from +8 up or from −8 down.
The nature of test [4]: plasmodial surface anion channel blockers, osmotic lysis – cell-based, P. falciparum Indochina, OD700, 2 h, primary screen (AID 1155).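 Also: lysis reports solute entry through the parasite surface anion channel PSAC.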 The conditions noted are these: P. falciparum Indochina infected erythrocytes, higher = more signal, called active from +8 up or from −8 down.
A short description of test [5]: changes in parasitized red cell lysis, either direction – P. falciparum Indochina, OD700, 3 h, PSAC antagonist project, primary screen (AID 1156). Conditions: P. falciparum-infected erythrocytes, osmotic lysis, higher = more signal, called active from +8 up or from −8 down.
Test [6] is described as follows: plasmodial surface anion channel blockers, osmotic lysis – cell-based, P. falciparum Indochina, OD700, 18 h, primary screen (AID 1157). The conditions noted are these: P. falciparum Indochina infected erythrocytes, osmotic lysis OD700, 18 h; higher = more signal, called active from +8 up or from −8 down.
Test [7] in a line: S6 kinase pathway phospho-S6 level changes – cell-based, A549, cytoblot, luminescence, serum-stimulated, primary screen (AID 1158).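 Also: serum-stimulated A549 lung adenocarcinoma cells; signal is phosphorylated S6 detected by cytoblot immunostaining with HRP secondary.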 The conditions noted are these: 5 h, higher = more signal.
For test [8], the target named is NADPH oxidase 2 (Homo sapiens) (UniProt P04839). Briefly: compounds shifting NOX2 Amplex Red fluorescence – cell-based, HEK293-NOX2, PMA-stimulated, NOX inhibitor project, primary screen (AID 1159). Also: test concentration not given here. Conditions: 45 min, higher = more signal, called active from +8 up or from −8 down.
In test [9] the target is NADPH oxidase 4 (Homo sapiens) (UniProt Q9NPH5). Briefly: compounds shifting NOX4 Amplex Red fluorescence – cell-based, HEK293-NOX4, tetracycline-induced, NOX inhibitor project, primary screen (AID 1160). Conditions: HEK293-NOX4, Amplex Red H2O2 fluorescence, 45 min; higher = more signal, called active from +8 up or from −8 down.
Test [10] has as its target NADPH oxidase 5 (Homo sapiens) (UniProt Q96PH1). Put plainly: compounds shifting NOX5 Amplex Red fluorescence – cell-based, HEK293-NOX5, NOX inhibitor project, primary screen (AID 1161). The conditions noted are these: HEK293-NOX5, ionomycin, 45 min, higher = more signal.
The nature of test [11]: compound effects on lung adenocarcinoma cell viability – A549, calcein-AM fluorescence, 48 h, basal, profiling panel (AID 1162). Also: test concentration not given here. The conditions noted are these: higher = more signal.
Test [12] in a line: compound effects on differentiated 3T3-L1 adipocyte viability – cell-based, 3T3-L1 adipocytes, calcein-AM fluorescence, 48 h, basal, profiling panel (AID 1163). Also: test concentration not given here. Conditions: 3T3-L1 adipocytes viability, higher = more signal.
A short description of test [13]: compound effects on hepatocellular carcinoma cell viability – HepG2, calcein-AM fluorescence, 48 h, basal, profiling panel (AID 1164). Also: test concentration not given here. Conditions: higher = more signal.
A short description of test [14]: compound effects on multiple myeloma cell viability – MM1S, calcein-AM fluorescence, 48 h, basal, profiling panel (AID 1165). Also: test concentration not given here. Conditions: higher = more signal.
Test [15] in a line: calcein-AM signal in unstimulated myeloma cells – cell-based, calcein-AM fluorescence, 48 h, PK04 Diversity Set, profiling panel (AID 1166).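 Also: cells grown under basal conditions without added stimulus; test concentration not given here.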 Conditions: RPMI8226 myeloma viability, higher = more signal.
Test [16] in a line: JC-1 mitochondrial signal, unstimulated HepG2 cells – cell-based, JC-1 fluorescence, 24 h, 100 nL compound, profiling panel (AID 1167). Also: test concentration not given here. The conditions noted are these: HepG2 mitochondrial potential, higher = more signal.
A short description of test [17]: JC-1 mitochondrial signal, unstimulated adipocytes – cell-based, JC-1 fluorescence, 3T3-L1 adipocytes, 24 h, 100 nL compound, profiling panel (AID 1168). Also: test concentration not given here. Conditions: JC-1 mitochondrial fluorescence, higher = more signal, called active from +8 up or from −8 down.
Test [18] in a line: JC-1 mitochondrial signal, unstimulated myeloma cells – cell-based, JC-1 fluorescence, RPMI8226, 24 h, 100 nL compound, profiling panel (AID 1169). Also: test concentration not given here. Conditions: JC-1 mitochondrial potential fluorescence, higher = more signal.
A short description of test [19]: JC-1 mitochondrial signal, unstimulated MM1S myeloma – cell-based, JC-1 fluorescence, 24 h, 100 nL compound, profiling panel (AID 1170). Also: test concentration not given here. Conditions: MM1S mitochondrial potential, higher = more signal.
Test [20] is described as follows: resazurin metabolic signal in A549 cells – cell-based, resazurin fluorescence, 24 h, PK04 Diversity Set, profiling panel (AID 1171). Also: test concentration not given here. Conditions: A549 viability, higher = more signal, called active from +8 up or from −8 down. For orientation: The colour change of resazurin is a common sign of viable cells or microbes.

Chain of NADPH oxidase 4 (Homo sapiens) (Q9NPH5 whole entry, looked up): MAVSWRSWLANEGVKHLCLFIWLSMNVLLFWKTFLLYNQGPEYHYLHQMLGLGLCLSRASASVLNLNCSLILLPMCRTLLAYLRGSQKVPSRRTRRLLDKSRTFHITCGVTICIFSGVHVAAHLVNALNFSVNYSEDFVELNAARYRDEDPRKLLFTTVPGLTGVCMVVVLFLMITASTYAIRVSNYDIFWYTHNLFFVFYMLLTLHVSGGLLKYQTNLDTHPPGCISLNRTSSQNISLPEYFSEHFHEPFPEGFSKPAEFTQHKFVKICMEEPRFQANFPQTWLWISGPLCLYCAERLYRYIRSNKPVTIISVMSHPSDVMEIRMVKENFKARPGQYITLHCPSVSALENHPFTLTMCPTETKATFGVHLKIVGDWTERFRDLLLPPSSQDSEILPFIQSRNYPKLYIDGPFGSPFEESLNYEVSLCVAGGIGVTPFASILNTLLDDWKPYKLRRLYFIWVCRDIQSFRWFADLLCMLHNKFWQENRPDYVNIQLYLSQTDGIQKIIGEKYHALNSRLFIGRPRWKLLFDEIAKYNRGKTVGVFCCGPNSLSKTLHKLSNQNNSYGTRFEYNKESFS
Chain of NADPH oxidase 2 (Homo sapiens) (P04839 whole entry, looked up): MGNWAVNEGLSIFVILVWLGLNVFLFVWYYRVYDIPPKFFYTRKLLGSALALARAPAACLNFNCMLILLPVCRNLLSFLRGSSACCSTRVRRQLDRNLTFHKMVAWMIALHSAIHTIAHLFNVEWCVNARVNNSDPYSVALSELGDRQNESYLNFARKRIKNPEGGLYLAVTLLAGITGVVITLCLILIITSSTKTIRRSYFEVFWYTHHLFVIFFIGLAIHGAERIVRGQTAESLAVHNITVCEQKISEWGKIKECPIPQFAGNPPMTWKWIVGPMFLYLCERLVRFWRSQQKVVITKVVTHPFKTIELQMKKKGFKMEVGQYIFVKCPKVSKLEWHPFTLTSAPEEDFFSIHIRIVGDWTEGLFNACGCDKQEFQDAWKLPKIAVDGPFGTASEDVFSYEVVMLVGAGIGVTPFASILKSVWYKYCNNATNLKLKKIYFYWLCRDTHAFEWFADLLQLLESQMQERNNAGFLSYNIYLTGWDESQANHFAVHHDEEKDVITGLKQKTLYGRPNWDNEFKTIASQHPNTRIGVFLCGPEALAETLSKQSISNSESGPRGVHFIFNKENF
Chain of NADPH oxidase 5 (Homo sapiens) (Q96PH1 whole entry, looked up): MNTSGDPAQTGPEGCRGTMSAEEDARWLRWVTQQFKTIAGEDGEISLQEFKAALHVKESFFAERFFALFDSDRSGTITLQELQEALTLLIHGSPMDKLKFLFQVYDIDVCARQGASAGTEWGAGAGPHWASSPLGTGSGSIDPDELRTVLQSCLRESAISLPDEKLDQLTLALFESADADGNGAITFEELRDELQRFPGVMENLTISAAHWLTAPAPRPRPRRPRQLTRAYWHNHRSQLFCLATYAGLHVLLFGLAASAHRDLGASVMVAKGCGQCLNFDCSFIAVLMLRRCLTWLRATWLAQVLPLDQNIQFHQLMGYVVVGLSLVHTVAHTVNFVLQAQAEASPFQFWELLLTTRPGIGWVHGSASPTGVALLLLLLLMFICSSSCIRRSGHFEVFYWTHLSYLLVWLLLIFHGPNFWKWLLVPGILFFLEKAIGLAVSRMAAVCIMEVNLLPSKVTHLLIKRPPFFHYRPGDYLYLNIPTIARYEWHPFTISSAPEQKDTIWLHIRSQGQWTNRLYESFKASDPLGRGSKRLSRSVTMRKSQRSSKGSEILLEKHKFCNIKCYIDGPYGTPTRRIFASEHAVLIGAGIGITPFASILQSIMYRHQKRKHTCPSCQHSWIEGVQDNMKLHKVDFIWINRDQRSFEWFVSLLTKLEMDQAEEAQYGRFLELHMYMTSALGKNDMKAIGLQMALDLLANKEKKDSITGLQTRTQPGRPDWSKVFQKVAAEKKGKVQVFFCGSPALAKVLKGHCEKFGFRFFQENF

For the compound `C[C@H]1COC(=O)[C@@H]2CCCN2C(=O)[C@@H](C)COC(=O)[C@@H]2CCCN2C1=O`, the z-score in [1] was 0.407 (inactive); in [3] it was -0.0889 (inactive); in test [4] it was 0.0593 (inactive); in test [5], 0.425 (inactive); in test [6], -0.187 (inactive); in [7], 0.33. Also, the z-score in test [8] is 0.764 (inactive); in test [9], 0.382 (inactive); in test [10], -0.406; in test [11] it was 0.507; in test [12], 0.442; in test [13], -0.178. Further, the z-score is 0.323 in test [14]; -0.0243 in test [15]; 0.799 in [16]; 0.085 (inactive) in test [17]; -0.108 in test [18]; 0.0551 in test [19]. For the same compound, in test [20], the z-score was 1.5 (inactive). The composite z-score in [2] was -0.147.
Turning to `O=C1C[C@@](C(=O)NC2CC2)(c2ccc([N+](=O)[O-])cc2)[C@@H](c2ccc(CO)cc2I)N1CC12CC3CC(CC(C3)C1)C2`, the z-score in test [1] was -1.11 (inactive); in test [3], 22.3 (active); in test [4] it was 6.32 (inactive); in test [5], 1 (inactive); in test [6], 1.99 (inactive); in test [7], -0.284. In addition, the z-score was 1.86 (inactive) in test [8]; 0.129 (inactive) in test [9]; 1.92 in [10]; -2.31 in [11]; -0.375 in [12]; -5.04 in [13]. The z-score in test [14] was -3.83; in [15] it was -4.33; in [16] it was -2.32; in test [17], -0.869 (inactive); in test [18], -1.02; in test [19], -2.4. Further, in test [20], the z-score was -3.35 (inactive). Moreover, the composite z-score in test [2] turned out to be 0.0158.
For `O=C1c2ccccc2[C@](Cc2ccccc2I)(C(=O)O)[C@H](c2ccc(CO)cc2)N1C1CCCCC1`, the z-score was 2.84 (inactive) in test [1]; 3.72 (inactive) in test [3]; 0.525 (inactive) in [4]; 0.974 (inactive) in test [5]; -0.339 (inactive) in test [6]; 2.86 in test [7]. The z-score in [8] is 1.06 (inactive); in test [9] it was -0.737 (inactive); in test [10] it was -0.473; in test [11], 0.0699; in test [12] it was 2.82; in test [13], -0.0275. The z-score in test [14] was 0.832; in test [15] it was -3.14; in [16], 0.0952; in test [17] it was -0.641 (inactive); in test [18] it was -0.193; in [19], 0.148. For the same compound, the z-score in test [20] is 1.07 (inactive). The same compound showed a composite z-score in [2] of 0.138.
On to `COc1ccc(NN2C(C(O)c3cc(OC)c(OC)c(OC)c3)C=CC3C(=O)N(C4CCCCC4)C(=O)C32)cc1` (stereo not given), for which the z-score in test [1] was -0.413 (inactive); in test [3] it was 11.5 (active); in test [4], 1.74 (inactive); in [5], 0.752 (inactive); in test [6], 0.558 (inactive); in [7], -0.241. For the same compound, the z-score is -1.55 (inactive) in test [8]; -1.85 (inactive) in test [9]; -2.67 in test [10]; -0.753 in test [11]; -1.42 in [12]; 1.17 in [13]. Besides, the z-score is 0.651 in test [14]; -0.177 in test [15]; 0.861 in test [16]; -0.569 (inactive) in test [17]; 0.00692 in [18]; -1.78 in test [19]. Also, the z-score in test [20] is 0.239 (inactive). Also, in test [2], the composite z-score amounted to 0.06.
Regarding `COc1ccc(-c2ccccc2[C@@H]2N[C@H](C(=O)O)CC[C@H]2C)cc1`, the z-score in test [1] was 0.522 (inactive); in test [3], 0.908 (inactive); in test [4], 0.443 (inactive); in [5] it was 1.42 (inactive); in [6], -0.0201 (inactive); in test [7], 0.305. Moreover, the z-score is 0.653 (inactive) in test [8]; -1.28 (inactive) in test [9]; -0.431 in test [10]; 0.212 in [11]; 1.63 in test [12]; -0.428 in test [13]. Further, the z-score in test [14] was 1.09; in [15], -0.372; in test [16] it was 0.924; in test [17] it was 0.366 (inactive); in test [18], 0.1; in test [19], 0.614. For the same compound, in test [20], the z-score was 0.597 (inactive). For the same compound, in test [2], the composite z-score was -0.147.
With `COc1ccc(CCN2C(=O)[C@@]3(c4ccc([N+](=O)[O-])cc4)CC(=O)N(CC45CC6CC(CC(C6)C4)C5)[C@@H]3c3ccc(CO)cc32)cc1`, the z-score in test [1] was 0.683 (inactive); in test [3], 1.39 (inactive); in [4], 0.77 (inactive); in test [5], 0.393 (inactive); in test [6] it was 0.427 (inactive); in [7] it was -0.385. Besides, the z-score is -0.447 (inactive) in test [8]; -0.968 (inactive) in test [9]; 1.43 in test [10]; 1.44 in test [11]; 0.0861 in test [12]; 0.71 in test [13]. In addition, the z-score in test [14] is 0.0097; in test [15], -0.346; in [16], 0.0982; in test [17] it was 0.0691 (inactive); in test [18], -0.0825; in test [19], 0.997. Also, in test [20], the z-score was 0.616 (inactive). The compound also returned a composite z-score in test [2] of 0.585.
For the compound `C=CC[C@]1(C(=O)O)N=C(c2ccc(OCCCO)cc2)O[C@H]1c1ccccc1`, the z-score in test [1] is 1.14 (inactive); in test [3], 11.7 (active); in test [4], 0.66 (inactive); in test [5], 0.211 (inactive); in test [6], 0.198 (inactive); in test [7], 0.663. The z-score was -0.343 (inactive) in test [8]; 0.388 (inactive) in test [9]; 1.22 in test [10]; 0.0248 in [11]; 1.88 in test [12]; 0.0696 in test [13]. For the same compound, the z-score in test [14] is -0.394; in test [15] it was -0.512; in test [16], 0.801; in [17] it was 0.0186 (inactive); in [18] it was -0.755; in test [19], 1.29. Moreover, in test [20], the z-score was 0.692 (inactive). Further, the composite z-score in [2] is -0.0984.
Consider `O=C1C2C=CC(C(O)Cc3ccccc3)N(Nc3ccc([N+](=O)[O-])cc3)C2C(=O)N1c1ccccc1` (stereo not given), for which the z-score is -0.458 (inactive) in test [1]; 3.94 (inactive) in test [3]; 1.61 (inactive) in test [4]; 0.371 (inactive) in [5]; 0.877 (inactive) in test [6]; -0.521 in [7]. In addition, the z-score in test [8] was -1.1 (inactive); in [9], -2.7 (inactive); in test [10], -1.64; in test [11], -0.356; in test [12], -0.116; in test [13], 0.0181. For the same compound, the z-score in test [14] was 0.568; in test [15], -0.0631; in test [16], -1.36; in test [17], 0.0226 (inactive); in [18] it was 0.517; in test [19], -0.876. Further, the z-score in test [20] is 0.007 (inactive). Besides, the composite z-score in [2] came out at 0.769.
Regarding `CCN1C(C)=C(C(=O)OC)[C@@H](c2ccccc2)N2C(=O)[C@@]3(C(=O)OC)O[C@@]12[C@@H]1C(=O)CCC[C@@H]13`, the z-score is -0.128 (inactive) in test [1]; 0.732 (inactive) in [3]; -0.69 (inactive) in test [4]; 1.56 (inactive) in test [5]; -1.11 (inactive) in test [6]; 0.641 in test [7]. Further, the z-score in test [8] was 0.715 (inactive); in test [9] it was 1.11 (inactive); in [10], 0.25; in test [11], -0.195; in test [12], 0.955; in test [13], -0.369. The z-score in test [14] was 0.853; in test [15] it was 0.476; in [16] it was 0.638; in test [17], 0.881 (inactive); in [18], 0.538; in test [19] it was 0.29. Moreover, the z-score in [20] was 0.282 (inactive). The compound also displayed a composite z-score in test [2] of -0.0518.
